From PubChem BioAssay
tim23-1 inh: inhibits growth of tim23-1 mutant yeast; S. cerevisiae tim23-1 growth, BacTiter-Glo luminescence, 24 h; inhibition, % at 20 µM; 330,000 compounds, 1.3% hits; AID 463212;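 active = growth inhibition of the mutant yeast at or above 50%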;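 also: temperature-sensitive mutant grown at 25 °C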
tim10-1 inh: tim10-1 yeast growth inhibition. S. cerevisiae tim10-1 ts strain growth, BacTiter-Glo, 24 h. inhibition, % at 20 µM. 330,000 compounds, 2.2% hits. AID 463190;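 active = inhibition of at least 40%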;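 also: mutant grown at 25 °C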
TIM10 inh: growth inhibitors of TIM10 yeast strain | inhibition, % at 10 µM | 330,000 compounds, 1.4% hits | S. cerevisiae TIM10 strain growth, BacTiter-Glo luminescence, 24 h;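 active = inhibition of 40% or more at the single tested concentration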;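 also: wild-type TIM10 isogenic control strain grown at permissive 25 °C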
MPTP block: inhibitors of mitochondrial permeability transition pore. isolated mouse mitochondria, Ca2+ swelling absorbance, 30 min. 360,000 compounds, 1.4% hits. inhibition, % at 10 µM;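 active = inhibition of 50% or more, scaled per plate between neutral and stimulator controls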
Mdm2 MdmX PPI: disrupts the human Mdm2-MdmX interaction | SaOS-2 split-luciferase Mdm2/MdmX complementation, luminescence | O15151+Q00987 | 330,000 compounds, 3% hits | inhibition, % at 8 µM;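 active = inhibition of at least 50% at 8 µM in the primary screen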
Target sequence (O15151 whole entry, looked up): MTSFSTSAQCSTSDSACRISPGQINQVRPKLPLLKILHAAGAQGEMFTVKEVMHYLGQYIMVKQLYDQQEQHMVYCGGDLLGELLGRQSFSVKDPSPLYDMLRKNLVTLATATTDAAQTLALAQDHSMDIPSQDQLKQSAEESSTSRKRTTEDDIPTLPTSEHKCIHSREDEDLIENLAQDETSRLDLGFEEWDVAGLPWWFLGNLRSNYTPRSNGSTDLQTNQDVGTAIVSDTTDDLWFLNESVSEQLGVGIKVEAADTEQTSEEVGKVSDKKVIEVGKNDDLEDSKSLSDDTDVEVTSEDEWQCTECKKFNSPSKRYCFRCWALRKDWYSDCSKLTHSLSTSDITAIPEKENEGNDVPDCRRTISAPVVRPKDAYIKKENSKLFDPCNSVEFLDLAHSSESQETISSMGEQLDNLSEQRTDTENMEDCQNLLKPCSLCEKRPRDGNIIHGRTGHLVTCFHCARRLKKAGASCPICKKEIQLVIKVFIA
Target sequence (Q00987 whole entry, looked up): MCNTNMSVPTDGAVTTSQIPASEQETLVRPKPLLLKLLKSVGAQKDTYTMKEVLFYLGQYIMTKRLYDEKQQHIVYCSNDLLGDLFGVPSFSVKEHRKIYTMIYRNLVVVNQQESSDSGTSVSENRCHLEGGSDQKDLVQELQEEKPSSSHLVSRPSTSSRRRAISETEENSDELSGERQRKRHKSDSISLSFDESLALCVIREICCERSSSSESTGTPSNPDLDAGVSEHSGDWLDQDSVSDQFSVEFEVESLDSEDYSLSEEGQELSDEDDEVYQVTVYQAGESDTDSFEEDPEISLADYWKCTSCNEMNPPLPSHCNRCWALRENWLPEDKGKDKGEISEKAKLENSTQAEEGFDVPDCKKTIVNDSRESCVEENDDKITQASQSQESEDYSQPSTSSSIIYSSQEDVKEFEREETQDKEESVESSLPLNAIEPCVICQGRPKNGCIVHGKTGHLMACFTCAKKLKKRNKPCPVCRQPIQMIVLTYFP
tim23-1 conf: tim23-1 yeast growth inhibition, confirmed. inhibition, % at 20 µM. AID 463218. shares compounds with tim23-1 inh. S. cerevisiae tim23-1 growth, BacTiter-Glo luminescence, 24 h. 4,400 compounds, 83% hits;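 active = inhibition above about 39% in either of two replicate wells at 20 µM, limit read from the data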;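 also: temperature-sensitive tim23-1 mutant grown at 25 °C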
Numbers stand for hits; n = inactive; x = not tested or not shown. Rows were chosen to be rich in hits. Some 6.3% of all compounds tested hit in one or more screens of this group.

SMILES | tim23-1 inh | tim10-1 inh | TIM10 inh | MPTP block | Mdm2 MdmX PPI | tim23-1 conf
Cc1ccc2nc(NC(=O)c3ccco3)sc2c1 | 63.8 | n | n | n | n | n
Cc1ccc(-c2nn(-c3ccccc3)cc2C=C2C(=O)CC(C)(C)CC2=O)cc1 | 66 | n | n | n | n | 51
Cc1cccc(C(=O)OCC(=O)NCc2cccs2)c1 | n | n | n | n | n | x
O=C1Nc2cnc(Cl)nc2Nc2ccccc21 | x | x | x | n | x | x
C(=N\Nc1nc2ccccc2s1)/c1cccs1 | 59 | n | n | n | n | n
C=CCc1c(C)nc(SC)nc1Nc1ccc(C(=O)O)cc1 | n | n | n | n | n | x
Cn1cncc1C#Cc1c(C=O)n(C)c2ccccc12 | 66.8 | n | n | n | n | 62.3
C=CCc1c(C)nc(SC)nc1Nc1ccc(C(C)=O)cc1 | 50 | n | n | n | n | 45
CCCCNC(=O)C(NC(=O)c1cccs1)C(=O)c1ccccc1 (centres undefined) | x | x | x | n | x | x
Cc1ccc2c(c1)/C(=C/c1ccccc1C)C(=O)N2 | 52.7 | n | n | n | n | 42.0
O=C(O)CN1C(=O)/C(=C\c2cc(Br)ccc2OCc2ccc([N+](=O)[O-])cc2)SC1=S | 53.3 | n | n | n | n | 71.5
COc1ccc(NC(=O)CSc2nnnn2C2CCCC2)cc1S(=O)(=O)N1CCOCC1 | x | x | x | n | x | x
CCC(C)C(=O)Nc1nc2ccc(OC)cc2s1 (centres undefined) | 52.1 | n | n | n | n | 51.0
Cc1ccc(N/C=C/C(=O)c2cccs2)cc1 | 56 | n | n | n | n | 57
COc1ccc(C(=O)c2cc(OC)c(OC)c(OC)c2)cc1OC | x | x | x | n | x | x
O=C(OCC(=O)N1CCN(c2ccccc2)CC1)c1cccc(Cl)c1 | n | n | n | n | n | x
CCOC(=O)/C(C#N)=C\c1cccnc1 | n | n | n | n | n | x
CCOc1ccc(-c2nc(N)ncc2Oc2ccccc2Br)c(O)c1 | n | n | n | n | n | x
Cc1nn(C)cc1C1Nc2ccccc2C(=O)N1O (centres undefined) | n | n | n | n | n | x
Cc1cccc(C)c1NC(=O)C1c2ccccc2OCC(=O)N1Cc1ccco1 (centres undefined) | x | x | x | n | x | x
N/C(=N\OC(=O)c1ccccc1Br)c1ccc([N+](=O)[O-])cc1 | n | n | n | n | n | x
NNC(=O)c1cc2cc(Oc3ccccc3)ccc2[nH]1 | 59 | n | n | n | n | n
O=C1NC(=O)c2cc(Br)cc3cccc1c23 | n | n | n | n | n | x
COc1ccc(C(=O)Nc2nc3ccccc3s2)cc1 | 54.7 | n | n | n | n | n
O=C(c1cc(=O)c2ccccc2o1)N1CCN(c2ccccc2F)CC1 | n | n | n | n | n | x
SMILES | tim23-1 inh | tim10-1 inh | TIM10 inh | MPTP block | Mdm2 MdmX PPI | tim23-1 conf
C=CCn1cccc(C(=O)Nc2ccc(Cl)cc2)c1=O | 53.1 | n | n | n | n | n
C=CCN1C(=O)/C(=C/C(=O)OC)S/C1=N\NC(=O)c1ccccc1 | 59 | n | n | n | n | 38
COc1ccccc1/C=C1\C(=O)Nc2ccccc21 | 61.7 | n | n | n | n | 46.0
CC(=Nc1cccc(O)c1)c1sc2ccccc2c1O | 63.3 | n | n | n | n | 62.5
COc1ccc(C(C)(O)c2nc(-c3ccc(F)cc3OC)cs2)cc1 (centres undefined) | x | x | x | n | x | x
O=C(NCc1cc(Cl)cc(Cl)c1)c1ccc2nc([C@H]3C[C@H](O)[C@@H](CO)O3)[nH]c2c1 | x | x | x | n | x | x
O=C(NC(=S)Nc1ccc(Br)cc1)C1CCC1 | 56.8 | n | n | n | n | n
O=C(N/N=C/CCc1ccccc1)c1ccccc1 | 55 | n | n | n | n | n
O=NN(Cc1cccnc1)C(=O)NC1CCCCC1 | x | x | x | n | x | x
Cc1cc(C)c(C(CC(=O)c2cccs2)C(C#N)C#N)c(C)c1 (centres undefined) | 52.2 | n | n | n | n | n
Cc1cc2nc(-c3nnnn3-c3c(C)cccc3C)c(=O)[nH]c2cc1C | x | x | x | n | x | x
COc1cc(CC(=O)C(=O)O)oc(=O)c1 | x | x | x | n | x | x
CC(C)Oc1ccc(C(=O)NC2CCCCC2)cc1 | n | n | n | n | n | x
Oc1ccc(C[C@H]2CNC(=S)N2C[C@H]2CCCN2C[C@H](Cc2ccccc2)N2C[C@H](Cc3ccccc3)N(CC3CCCCC3)C2=S)cc1 | x | x | x | n | x | x
CCOCCCn1c(SCC(=O)NC2CCCCC2)nc2ccccc2c1=O | x | x | x | n | x | x
CC(C)(C)NC(=O)CSc1nc(-c2ccc(F)cc2)cs1 | 77 | n | n | n | n | n
C=CCn1c(C)c(C(C)=O)cc(NC(=O)c2ccccc2)c1=O | n | n | n | n | n | x
CSCCC(c1nc2ccccc2[nH]1)n1c(=O)c(-c2ccco2)nc2ccccc21 (centres undefined) | x | x | x | n | x | x
Brc1ccc(OCc2nc(-c3ccccn3)n[nH]2)cc1 | 51.6 | n | n | n | n | 52.9
CC12CCC(c3c(C(=O)Nc4nccs4)nn(-c4ccccc4)c31)C2(C)C (centres undefined) | 59.2 | n | n | n | n | 56.6
CN(c1ccc(C(=O)Nc2ccc(CC#N)cc2)cc1)S(C)(=O)=O | 94.1 | n | n | n | n | n
CN(Cc1ccccc1)S(=O)(=O)c1ccc2c(c1)n(C)c(=O)c(=O)n2C | n | n | n | n | n | x
COc1ccc(C2/C=C\CN(CC(C)C)CC(=O)N2Cc2cccc(F)c2)cc1 (centres undefined) | 50.4 | n | n | n | n | 39.1
O=C1NC(=S)SC1=C1CCCCCC1 | 50 | n | n | n | n | 69
Cc1ccccc1NC(=O)CNC(=O)N1CC(=O)Nc2ccccc21 | x | x | x | n | x | x
SMILES | tim23-1 inh | tim10-1 inh | TIM10 inh | MPTP block | Mdm2 MdmX PPI | tim23-1 conf
O=C(CS(=O)(=O)c1ccccc1)Nc1nc(-c2ccc(F)cc2)cs1 | 57.3 | n | n | n | n | 48.9
COc1ccc2occ(C(=O)c3ccc(N)cc3)c2c1 | n | n | n | n | n | x
Cc1ccc(S(=O)(=O)N2[C@@H](Cc3ccccc3)CO[C@H]2CC(=O)c2ccc(F)cc2)cc1 | x | x | x | n | x | x
Cn1c(=O)c2c(nc(CN3CCc4ccccc4C3)n2Cc2cccc(Cl)c2)n(C)c1=O | 51.3 | n | n | n | n | 54.4
COc1cccc(-c2cnc3c(NC(C)=O)cc(-c4cccc(C(=O)NCCO)c4)cn23)c1 | x | x | x | n | x | x
C(=C\c1ccccc1)/CN1CCN(C(c2cc3ccccc3o2)c2nnnn2-c2ccc3c(c2)OCCO3)CC1 (centres undefined) | x | x | x | n | x | x
CC12CCC3c4ccccc4CCC3(CO1)C2 (centres undefined) | x | x | x | n | x | x
